Test results reported in the supplement of paper PMC10369915.

Biological target: SHP2 N-SH2 domain T42A
Experiment: log2 enrichment relative to wild-type ITIM peptide; higher = stronger binding

Row | Binder | log2 enrichment
1 | VFSVDYPELDF [PD-1 ITIM pTyr223 peptide variant G224P] | 1.75
2 | VFSVPYGELDF [PD-1 ITIM pTyr223 peptide variant D222P] | 1.61
3 | VPSVDYGELDF [PD-1 ITIM pTyr223 peptide variant F219P] | 0.209
4 | PFSVDYGELDF [PD-1 ITIM pTyr223 peptide variant V218P] | 0.0339
5 | VFSVDYGELDP [PD-1 ITIM pTyr223 peptide variant F228P] | -1.6
6 | VFSVDYGMLDF [PD-1 ITIM pTyr223 peptide variant E225M] | -0.596
7 | VFSPDYGELDF [PD-1 ITIM pTyr223 peptide variant V221P] | -1.23
8 | VFSVDYGEPDF [PD-1 ITIM pTyr223 peptide variant L226P] | -0.564
9 | VFSVDYGELMF [PD-1 ITIM pTyr223 peptide variant D227M] | -0.781
10 | VFSVDYGELPF [PD-1 ITIM pTyr223 peptide variant D227P] | -1.19
